Screening data as filed in PubChem BioAssay.
Sampled rows, rich in hits. Any-hit rate of the full collection: about 2%.
FAS TE block: inhibitors of human fatty acid synthase thioesterase domain | inhibition, % at 15 µM | recombinant FAS-TE, OMFH fluorogenic substrate, fluorescence endpoint | P49327 | 360,000 compounds, 0.67% hits;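 active = compounds whose normalised, plate-corrected inhibition of enzyme fluorescence in the single-dose primary screen is 50% or more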;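 also: 0% = DMSO with enzyme and 100% = substrate without enzyme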
NPR2 activator: GC-B (human) receptor activation; AID 1920062; 370,000 compounds, 0.11% hits; activation, % at 10 µM; P20594; HEK293-GC-B cells, CNP EC30, cGMP TR-FRET; 0% at EC30 CNP, 100% saturating CNP;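 active = activation at 10 µM reaching about 35% in either raw or pattern-adjusted values, limit read from the data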
ADAM17 inh: ADAM17 inhibition, QFRET primary screen; P78536; recombinant ADAM17, EDANS/DABCYL FRET peptide cleavage; inhibition, % at 6.95 µM; 370,000 compounds, 0.83% hits; AID 720648;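 active = inhibition above the mean of compounds lying between control limits plus 3 SD, set per campaign, cut at about 8.5% in these data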;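 also: 0% = DMSO-only wells as the low control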
NPR1 activator: GC-A (human) enzyme activation | P16066 | HEK293 GC-A cells, cGMP TR-FRET, EC30 ANP; 0% at EC30 ANP, 100% saturating ANP | activation, % at 10 µM | 370,000 compounds, 0.14% hits; in the data active = activation above about 40%
ADAM10 inh: inhibits human ADAM10. 370,000 compounds, 0.62% hits. recombinant ADAM10, EDANS/DABCYL FRET peptide cleavage, 3 h. O14672. inhibition, % at 7 µM. AID 720582;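 active = inhibition above a per-campaign cutoff equal to the mean of compounds falling between control-based bounds plus 3 SD, cut at about 20% in these data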;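 also: 0% = DMSO wells while the 100% control is not disclosed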
FAS-TE inh conf: confirmation of human fatty acid synthase thioesterase inhibitors. AID 624325. recombinant FAS-TE, OMFH fluorogenic substrate, fluorescence. inhibition, % at 15 µM. 2,300 compounds, 45% hits. shares compounds with FAS TE block;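 active = compounds inhibiting the enzyme by at least 50% at 15 µM in any one of the replicates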;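 also: 0% = enzyme with DMSO only and 100% = wells lacking enzyme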
The depositor's hits bear a star; · = not tested or not shown.

SMILES	FAS TE block	NPR2 activator	ADAM17 inh	NPR1 activator	ADAM10 inh	FAS-TE inh conf
COC(=O)[C@]12C[C@H](CC(=O)NCC3CCCCC3)C(=O)N(CCC3=CCCCC3)C1=C[C@H](C(C)(C)C)O[C@@H]2C	·	3.4	-4.2	0.2	-8.0	·
Cc1ccc(N2CCN(/N=C\c3cccnc3)CC2)cc1	·	10.4	0.7	5.1	-1.3	·
COC1=C[C@H](C(=O)NCc2ccc(Cl)cc2)C(C)C(c2ccccc2)CC1=O (some centres undefined)	·	-6.1	3.9	-0.9	6.3	·
CC(C)c1ccc2[nH]c(O)c(N=NC(=O)c3cccc(S(=O)(=O)N4CCCCC4)c3)c2c1	58.2*	1.2	2.9	0.9	4.5	32.0
O=[N+]([O-])c1cc(C=NN2CCN(Cc3ccccc3Cl)CC2)ccc1Cl	·	0.2	-2.5	4.3	-6.5	·
Cc1cccc(C(=O)Oc2ccccc2/C=N/NC(=O)c2ccc(NC(=O)C(C)(C)C)cc2)c1	66.3*	-0.5	5.9	0.5	9.2	18.1
Nc1ccn([C@@H]2O[C@H](C(=O)NCC(=O)N3CCOCC3)[C@@H](O)[C@H]2O)c(=O)n1	·	-2.5	-4.3	-0.8	-5.3	·
Cc1onc(-c2ccccc2)c1C(N)=O	-1.3	4.0	-1.4	1.4	5.8	·
CC(C)CC(=O)N1CCc2cc(S(=O)(=O)N(C)Cc3ccco3)ccc21	·	-5.0	-2.0	-3.7	-10.6	·
Cc1cc(O)cc(=O)n1-c1cc(C(F)(F)F)cc(C(F)(F)F)c1	·	-5.5	-5.4	1.3	-1.7	·
Fc1cccc(-c2cc3nc4c(c(N5CCC6(CC5)OCCO6)n3n2)CCCC4)c1	54.9*	2.5	-3.4	-4.6	-10.6	35.0
Cc1nn(-c2ccccc2)c2sc(C(=O)NC3CCCCCC3)cc12	·	-4.7	-3.3	8.9	-12.0	·
Cc1ccccc1CNC(=O)C1CCCN(c2ncccn2)C1 (centres undefined)	·	0.8	-6.7	2.3	-21.3	·
CCOc1ccc(NC(=O)COC(=O)c2cc([N+](=O)[O-])ccc2N2CCOCC2)cc1	60.9*	-1.8	1.4	0.9	1.9	39.3
Cc1ccccc1S(=O)(=O)N1C[C@H]2[C@H]3C(=O)N(C4CCCCC4)C(=O)[C@H]3CC(=O)[C@H]2[C@@H]1c1ccc(Cl)cc1	73.1*	-2.3	8.1	0.9	17.5	22.6
CCOc1ccc(S(=O)(=O)Nc2cccc(-c3ccc(N4CCCCCC4)nn3)c2)cc1	44.6	-6.0	3.2	-5.9	5.8	·
COc1cc(C2c3c(c(C)c(C)oc3=O)Oc3c(C)c(C)oc(=O)c32)ccc1OS(=O)(=O)c1ccc(C)cc1	83.8*	5.5	-1.7	-0.2	-5.8	21.6
Cn1c(=O)cc(OCCCC(=O)Nc2cc(C(F)(F)F)ccn2)c2ccccc21	·	-11.0	-0.4	-3.7	-2.4	·
Cc1ccc(S(=O)(=O)Cn2nnnc2C(c2ccccc2)N2CCN(c3ccccc3)CC2)cc1 (centres undefined)	57.2*	-4.3	3.4	-1.9	10.7	8.2
CCCC(C)C(=O)Nc1cc([N+](=O)[O-])ccc1Cl (centres undefined)	51.9*	3.5	0.1	2.9	-4.3	64.4*
CCCCNC(=O)COn1nnc2ccc(S(=O)(=O)N3CCOCC3)cc21	-3.9	-1.1	1.8	0.1	3.1	·
CC(C)(C)NC(=O)/C(=C/c1ccccc1F)NC(=O)c1ccc([N+](=O)[O-])cc1	41.6	0.3	-4.2	0.6	-2.6	·
Cc1cc(C)c(NC(=O)COC(=O)c2cc([N+](=O)[O-])ccc2N2CCOCC2)c(C)c1	65.4*	0.9	-2.1	1.7	-5.2	53.8*
O=S(=O)(Nc1cccc(-c2ccc(N3CCCCCC3)nn2)c1)c1ccccc1F	55.5*	-2.8	-3.8	0.7	-0.8	62.1*
O=C(CN1CCN(S(=O)(=O)c2ccc(Cl)c(C(F)(F)F)c2)CC1)NC(=O)NC1CCCCC1	76.8*	-1.7	1.6	-3.3	-4.2	20.2*
SMILES	FAS TE block	NPR2 activator	ADAM17 inh	NPR1 activator	ADAM10 inh	FAS-TE inh conf
O=C(O)c1ccccc1NSc1ccccc1[N+](=O)[O-]	4.6	1.3	-5.8	0.2	-23.4	·
COc1cc(/C=C/C(=O)Nc2ccc(N3CCCCC3)c(S(=O)(=O)Nc3ccccc3Cl)c2)cc(OC)c1OC	58.1*	2.6	-1.9	-3.9	-3.7	12.2
Cc1ccc(S(=O)(=O)N(C)C)cc1NC(=O)[C@H](Cc1ccccc1)N1C(=O)c2ccccc2C1=O	52.8*	-2.9	0.8	-3.8	4.2	30.2
O=C(NCc1ccc(Cl)cc1)C1=Cc2cc(Cl)ccc2OC1	63.5*	5.5	4.0	6.4	12.7	40.4
COc1ccc(-c2nn(-c3ccccc3)cc2/C=N/NC(=O)c2cccc(S(=O)(=O)Nc3ccccc3OC)c2)cc1	54.1*	0.9	-0.6	0.3	1.2	21.6
COc1ccc(NC(=O)CN2CCN(c3nc(-c4ccc(F)cc4)cs3)CC2)c(OC)c1	54.5*	6.0	-2.1	-1.8	7.9	22.2
Cc1cc(C(=O)Nc2ccccc2)c(C)o1	1.5	-1.0	-4.3	1.2	-7.5	·
COc1cc(NC(=O)c2cc3nc(-c4ccccc4)cc(-c4ccccc4)n3n2)cc(OC)c1OC	51.5*	3.6	-0.2	3.7	-11.2	5.7
COc1ccc(/C=C(/NC(=O)c2ccc([N+](=O)[O-])cc2)C(=O)NC(C)(C)C)cc1	70.4*	3.0	0.5	-1.5	1.2	54.8*
O=C(O)CN1C(=O)/C(=C\c2cccc(OCc3ccc(Cl)cc3Cl)c2)SC1=S	59.2*	-2.5	-1.8	1.5	4.8	38.5
CC(C)(C)c1ccc(C(=O)N2CCC2(C)C(=O)NS(=O)(=O)c2ccc(C#N)cc2)cc1 (centres undefined)	53.3*	-1.6	-2.5	3.3	5.2	65.2*
CCNC(=O)C[C@H]1CC[C@H]2[C@@H](COc3ccc(NC(=O)Nc4ccccc4)cc3C(=O)N2C)O1	·	6.5	-10.4	3.2	-1.5	·
Cc1occc1C(=O)Nc1ccccc1C(=O)O	-6.0	-0.8	-4.2	6.9	-1.4	·
O=C(CCC1CCCC1)Nc1ccc([N+](=O)[O-])cn1	12.2	-4.9	3.2	6.0	5.6	·
CNS(=O)(=O)c1ccc2c(c1)C(=O)c1cc(S(=O)(=O)NC)ccc1CC2	82.4*	4.2	-1.4	-4.3	-1.7	91.4*
Cc1c(C(=O)NCc2ccc(F)cc2)oc2ccc(S(=O)(=O)N3CCOCC3)cc12	8.1	0.0	1.1	2.8	-4.2	·
Cc1ccccc1S(=O)(=O)N1C[C@@H]2C(C(=O)C[C@@H]3C(=O)N(C)C(=O)[C@@H]32)[C@@H]1c1ccc(Cl)cc1 (some centres undefined)	·	-21.4	-0.5	-11.4	-19.1	·
O=S(=O)(Nc1cccc(-c2ccc(N3CCCCCC3)nn2)c1)c1ccc(F)cc1	62.4*	-8.0	-1.9	0.3	6.8	10.6
